According to PubChem BioAssay (NCATS):
Inconclusive results are not listed. Active and inactive are the calls of the source. Calls come from the whole dose curve; as a rule, active = well fitted curve in the direction sought with a large enough effect; inconclusive = small, poorly fitted or top-dose-only effect, or another doubt; inactive = no such curve, though single readings can be large; an effect the other way counts as inactive or inconclusive.

Assays:
[1] = target: Aldehyde dehydrogenase, mitochondrial (Homo sapiens) (UniProt P05091); experiment: qHTS for Inhibitors of the Aldehyde Dehydrogenase Family (ALDH2) Primary screen (AID 2061308); settings: ALDH2 enzyme inhibition qHTS, 1536-well; series mostly up to 56 µM;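 note: plate controls were vehicle for no effect and reference inhibitor for full effect; nearly all actives have a fitted effect of over 55% in size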
[2] = target: Retinaldehyde dehydrogenase 3 (Homo sapiens) (UniProt P47895); experiment: qHTS for Inhibitors of the Aldehyde Dehydrogenase Family (ALDH1A3) Validation screen (AID 2061312); settings: ALDH1A3 enzyme inhibition qHTS validation, fluorescence; series mostly up to 84.7 µM; note: % is set by controls: 0 for no effect and ±100 for the full control effect; nearly all actives have a fitted effect of over 45% in size
[3] = target: Retinaldehyde dehydrogenase 3 (Homo sapiens) (UniProt P47895); experiment: qHTS for Inhibitors of the Aldehyde Dehydrogenase Family (ALDH1A3) Primary screen (AID 2061315); settings: ALDH inhibition qHTS; series mostly up to 56 µM;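 note: plate controls were DMSO vehicle for no effect and reference inhibitor for full effect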
[4] = BET inhibitor-based combinations targeting novel dependencies in MECOM-rearranged (r) AML: SET-2 cell line (AID 2202231); settings: SET-2 AML cells viability, CellTiter-Glo luminescence, 48 h; viability: hits give low values, concentration not given here;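 note: plate controls were DMSO treated cells for no effect and wells without cells for full effect; nearly all actives have a fitted effect of over 35% in size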
How it was run: (§1)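 Each compound was tested at eleven concentrations on cells seeded at 500/well. After two days' incubation, ATP-based luminescence reported viability; responses relative to DMSO and blank wells yielded AUC and cell-line-centred Z-AUC.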

[5] = BET inhibitor-based combinations targeting novel dependencies in MECOM-rearranged (r) AML: OCI-AML3 cell line (AID 2202232); settings: CellTiter-Glo luminescence, 48 h; Potency: OCI-AML3 viability; series mostly up to 46 µM; note: nearly all actives have a fitted effect of over 35% in size; note: potency is the fitted concentration of half-maximal effect
How it was run: as §1

[6] = BET inhibitor-based combinations targeting novel dependencies in MECOM-rearranged (r) AML: MV-4-11 cell line (AID 2202233); settings: MV-4-11 AML viability, CellTiter-Glo luminescence, 48 h; series mostly up to 46 µM; note: nearly all actives have a fitted effect of over 45% in size; note: potency is the fitted concentration of half-maximal effect
How it was run: (§2)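 First, 500 cells per well were seeded; next, drugs were pinned as 11-point doses; then plates sat 48 hr in the incubator; finally CellTiter-Glo was added and luminescence read, with AUC and Z-AUC computed.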

[7] = BET inhibitor-based combinations targeting novel dependencies in MECOM-rearranged (r) AML: HNT-34 cell line (AID 2202234); settings: HNT-34 AML viability, CellTiter-Glo luminescence, 48 h; series mostly up to 46 µM; note: nearly all actives have a fitted effect of over 35% in size; note: potency is the fitted concentration of half-maximal effect
How it was run: as §2

[8] = BET inhibitor-based combinations targeting novel dependencies in MECOM-rearranged (r) AML: UCSD-AML1 cell line (AID 2202235); settings: UCSD-AML1 AML cells viability, CellTiter-Glo, 48 h; series mostly up to 46 µM; note: nearly all actives have a fitted effect of over 40% in size; note: potency is the fitted concentration of half-maximal effect
How it was run: as §2

[9] = BET inhibitor-based combinations targeting novel dependencies in MECOM-rearranged (r) AML: AML-191 cell line (AID 2202236; note: potency is the fitted concentration of half-maximal effect; nearly all actives have a fitted effect of over 35% in size); settings: AML-191 viability, CellTiter-Glo luminescence, 48 h; series mostly up to 46 µM
How it was run: as §1

[10] = BET inhibitor-based combinations targeting novel dependencies in MECOM-rearranged (r) AML: AML-194 cell line (AID 2202237; note: potency is the fitted concentration of half-maximal effect; nearly all actives have a fitted effect of over 40% in size); settings: AML-194 (MECOM-r AML) viability, CellTiter-Glo, 48 h; series mostly up to 46 µM
How it was run: as §1

CC(=O)c1c(OCCN2CCCCC2)c(OCCC(C)c2ccc(F)cc2)c2oc(C)nc2c1C (stereo unspecified)
inactive: Potency [1] | Potency [2] | Potency [3]

CCCc1[nH]nc2c1C(c1cc(Cl)cc(Cl)c1O)C(C#N)=C(N)O2 (stereo unspecified)
inactive: Potency [1] | Potency [2] | Potency [3]

CC1CCN(C(c2ccc(F)cc2)c2ccc(C(C)C(=O)O)cc2-c2ccc(C(F)(F)F)cc2)CC1 (stereo unspecified)
inactive: Potency [1] | Potency [2] | Potency [3]

CCC(=C(c1ccc(OCCN2CCCC2)cc1)c1ccc(OCCN2CCCC2)cc1)c1ccccc1
inactive: Potency [1] | Potency [2] | Potency [3]

CN(C)c1nc(NC2CCC(NC(=O)c3ccc(F)c(F)c3)CC2)nc2ccccc12 (stereo unspecified)
inactive: Potency [1] | Potency [2] | Potency [3]

COc1cc(N(C)CCN(C)C)c(N)cc1Nc1nccc(-c2cn(C)c3ccccc23)n1
inactive: Potency [1] | Potency [2] | Potency [3]

C=CS(=O)(=O)NC1CCN(C(=O)CNc2cc(I)c(Cl)cc2OC)CC1
inactive: Potency [1] | Potency [2] | Potency [3]

CN(C)CC(=O)Nc1ccc2[nH]c(=O)c3ccccc3c2c1
inactive: Potency [1] | Potency [2] | Potency [3]

COc1ccc2cc1Oc1ccc(cc1)C[C@H]1c3c(cc4c(c3Oc3cc5c(cc3OC)CCN(C)[C@@H]5C2)OCO4)CCN1C
inactive: Potency [1] | Potency [2] | Potency [3]

CC(=O)N1CCN([C@H]2CCN(C(=O)N(C)[C@H](C)c3cc(C(F)(F)F)cc(C(F)(F)F)c3)[C@@H](c3ccc(F)cc3C)C2)CC1
inactive: Potency [1] | Potency [2] | Potency [3]

Cc1nc(Nc2cnn(C3CCNCC3)c2)nc2c1N(C)C(=O)c1cc3ccccc3cc1N2C
inactive: Potency [1] | Potency [2] | Potency [3]

O=C(NC1CCN(CCCCC2(C(=O)NCC(F)(F)F)c3ccccc3-c3ccccc32)CC1)c1ccccc1-c1ccc(C(F)(F)F)cc1
inactive: Potency [1] | Potency [2] | Potency [3]

Fc1ccc(-n2cc(CCCCN3CCC4(CC3)OCc3ccccc34)c3ccccc32)cc1
inactive: Potency [1] | Potency [2] | Potency [3]

COc1ccccc1OCCNCC(O)CCOc1cccc2[nH]c3ccccc3c12 (stereo unspecified)
inactive: Potency [1] | Potency [2] | Potency [3]

CC(=O)OC1C(=O)C2(C)C(O)CC3OCC3(OC(C)=O)C2C(OC(=O)c2ccccc2)C2(O)CC(OC(=O)C(O)C(NC(=O)c3ccccc3)c3ccccc3)C(C)=C1C2(C)C (stereo unspecified)
inactive: Potency [1] | Potency [2] | Potency [3]

CN(C)C(CCOc1cccc2ccccc12)c1ccccc1 (stereo unspecified)
inactive: Potency [1] | Potency [2] | Potency [3]

C[C@H]1[C@H](C)C[C@@H](C(=O)O)C2CC[C@]3(C)C(=CC[C@@H]4[C@@]5(C)CC[C@H](O)C(C)(C)[C@@H]5CC[C@]43C)[C@@H]21 (stereo partly specified)
inactive: Potency [1] | Potency [2] | Potency [3]

COc1cc(/C=C/C(=O)N2CCN(CC(=O)N3CCCC3)CC2)cc(OC)c1OC
inactive: Potency [1] | Potency [2] | Potency [3]

CCc1ccccc1OC[C@@H](O)CN[C@H]1CCCc2ccccc21
inactive: Potency [1] | Potency [2] | Potency [3]

CC(C)C1CCC(C(=O)N[C@@H](Cc2ccccc2)C(=O)O)CC1 (stereo partly specified)
inactive: Potency [1] | Potency [2] | Potency [3]

O=C(Nc1ncc(SCCN2CCCC2)s1)C1(c2ccc(S(=O)(=O)C3CC3)cc2)CC1C1CCCCC1 (stereo unspecified)
inactive: Potency [1] | Potency [2] | Potency [3]

Cn1c(=O)c2c(ncn2CC2OCCO2)n(C)c1=O
inactive: Potency [1] | Potency [2] | Potency [3] | viability [4] 103% | Potency [5] | Potency [6] | Potency [7] | Potency [8]

Cc1ccc(C(=O)N(CCCN)C(c2nc3cc(Cl)ccc3c(=O)n2Cc2ccccc2)C(C)C)cc1 (stereo unspecified)
inactive: Potency [1] | Potency [2] | Potency [3]

CCC[C@H]1C[C@H](C(=O)N[C@@H]([C@@H]2O[C@@H](SC)[C@@H](O)[C@@H](O)[C@@H]2O)[C@H](C)Cl)N(C)C1
inactive: Potency [1] | Potency [2] | Potency [3]

Cc1cc(C)c(Nc2ccnc(Nc3ccc(C#N)cc3)n2)c(C)c1
inactive: Potency [1] | Potency [2] | Potency [3]

CCN(Cc1ccccc1)C(=O)Cn1c(=O)n(C)c2cnc(-c3ccccc3)nc21
inactive: Potency [1] | Potency [2] | Potency [3]

CCCc1cc(C)[nH]c(=O)c1CNC(=O)c1cc(-c2ccc(N3CCN(C(C)C)CC3)nc2)cc2c1cnn2C(C)C
active: Potency [5] 18.6 µM | Potency [6] 16.6 µM | Potency [7] 20.9 µM | Potency [8] 16.6 µM | Potency [9] 29.5 µM | Potency [10] 14.8 µM
inactive: Potency [1] | Potency [2] | Potency [3] | viability [4] 110%

CN(C)CCN(Cc1ccccc1)C(=O)c1cc(-c2ccc(F)cc2)n2nc(C(C)(C)C)cc2n1
inactive: Potency [1] | Potency [2] | Potency [3]
